What all share (test): DAPPL (digital affinity profiling via proximity ligation, sequencing); 10 mM Tris-HCl pH 7.5, 50 mM NaCl, 1 mM DTT, 4% glycerol, room temperature, 30 min; GST-TFs on glutathione beads, 16-mer random dsDNA library, 0.1% formaldehyde crosslink after washing; high values mean tight binding
One test concerns the target T1, FEV (Homo sapiens, UniProt Q99581 1-238).
T1 sequence: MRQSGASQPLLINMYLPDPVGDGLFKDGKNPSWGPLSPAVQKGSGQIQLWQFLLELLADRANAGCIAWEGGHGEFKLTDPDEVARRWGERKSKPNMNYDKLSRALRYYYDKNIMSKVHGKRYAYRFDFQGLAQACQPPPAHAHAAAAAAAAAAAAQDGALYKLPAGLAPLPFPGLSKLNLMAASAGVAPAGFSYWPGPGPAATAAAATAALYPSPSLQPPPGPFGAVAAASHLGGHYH
To be noted: protein: recombinant; tags: N-terminal GST; dsDNA, one strand shown. In short, it runs like this:
(§1)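 Binding signal is given per hexamer as its read frequency for a factor divided by its frequency in the tag-only sample. GST-fused human transcription factors were expressed in yeast, captured on glutathione beads, barcoded with DNA and pooled with that sample, then incubated with 200 nmole of a 16-mer random double-stranded DNA library in Tris/NaCl/DTT/glycerol buffer for 30 min at room temperature. The pools were then washed, crosslinked, proximity-ligated, amplified by PCR and sequenced on an Illumina NextSeq500.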

For another test, the target named is ETV5 (Homo sapiens, UniProt P41161 1-510). Particulars: protein: recombinant; tags: N-terminal GST; dsDNA, one strand shown. In short, it runs like this: as §1
In the next test the target is HSF1 (Homo sapiens, UniProt Q00613 1-529). To be noted: protein: recombinant; tags: N-terminal GST; chain copies: 3; dsDNA, one strand shown. In short, it runs like this:
as §1

In a further test the target is T2, SPIC (Homo sapiens, UniProt Q8N5J4 1-248).
T2 sequence: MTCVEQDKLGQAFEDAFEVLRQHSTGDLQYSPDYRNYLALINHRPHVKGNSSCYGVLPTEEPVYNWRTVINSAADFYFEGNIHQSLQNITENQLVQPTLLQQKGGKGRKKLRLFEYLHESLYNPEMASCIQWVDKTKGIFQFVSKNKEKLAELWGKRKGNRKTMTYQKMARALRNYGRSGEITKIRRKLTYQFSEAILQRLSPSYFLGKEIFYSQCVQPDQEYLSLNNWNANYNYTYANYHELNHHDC
To be noted: protein: recombinant; tags: N-terminal GST; dsDNA, one strand shown. An outline of the steps: as §1

The target in a further test is ELF4 (Homo sapiens, UniProt Q99607 1-663). Particulars: protein: recombinant; tags: N-terminal GST; dsDNA, one strand shown. An outline of the steps: as §1
Another test has as its target T3, ELK4 (Homo sapiens, UniProt P28324-2 1-405).
T3 sequence: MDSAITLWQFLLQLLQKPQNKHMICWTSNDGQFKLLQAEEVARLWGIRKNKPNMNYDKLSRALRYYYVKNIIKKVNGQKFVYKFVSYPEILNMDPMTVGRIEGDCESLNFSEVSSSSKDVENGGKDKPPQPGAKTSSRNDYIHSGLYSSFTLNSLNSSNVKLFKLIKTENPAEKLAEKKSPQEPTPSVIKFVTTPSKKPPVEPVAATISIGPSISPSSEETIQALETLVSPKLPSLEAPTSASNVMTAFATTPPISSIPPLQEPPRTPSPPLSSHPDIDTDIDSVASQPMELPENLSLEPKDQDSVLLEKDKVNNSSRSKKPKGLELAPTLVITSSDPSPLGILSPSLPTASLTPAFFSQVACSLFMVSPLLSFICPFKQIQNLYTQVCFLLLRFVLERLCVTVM
Particulars: protein: recombinant; tags: N-terminal GST; dsDNA, one strand shown. An outline of the steps:
as §1

Another test has as its target T4, ETV2 (Homo sapiens, UniProt O00321 1-342).
T4 sequence: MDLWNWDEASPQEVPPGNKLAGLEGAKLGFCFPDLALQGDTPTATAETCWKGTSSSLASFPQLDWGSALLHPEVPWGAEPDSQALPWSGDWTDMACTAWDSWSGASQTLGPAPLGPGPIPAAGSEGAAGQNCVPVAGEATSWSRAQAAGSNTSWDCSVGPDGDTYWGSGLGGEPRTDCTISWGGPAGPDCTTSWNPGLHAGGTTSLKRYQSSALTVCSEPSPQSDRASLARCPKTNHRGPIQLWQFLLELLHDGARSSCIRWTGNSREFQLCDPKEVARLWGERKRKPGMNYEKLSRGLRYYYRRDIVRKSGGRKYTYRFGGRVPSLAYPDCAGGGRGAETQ
Particulars: protein: recombinant; tags: N-terminal GST; dsDNA, one strand shown. In short, it runs like this:
as §1

For the next test, the target named is T5, ELF3 (Homo sapiens, UniProt P78545 1-371).
T5 sequence: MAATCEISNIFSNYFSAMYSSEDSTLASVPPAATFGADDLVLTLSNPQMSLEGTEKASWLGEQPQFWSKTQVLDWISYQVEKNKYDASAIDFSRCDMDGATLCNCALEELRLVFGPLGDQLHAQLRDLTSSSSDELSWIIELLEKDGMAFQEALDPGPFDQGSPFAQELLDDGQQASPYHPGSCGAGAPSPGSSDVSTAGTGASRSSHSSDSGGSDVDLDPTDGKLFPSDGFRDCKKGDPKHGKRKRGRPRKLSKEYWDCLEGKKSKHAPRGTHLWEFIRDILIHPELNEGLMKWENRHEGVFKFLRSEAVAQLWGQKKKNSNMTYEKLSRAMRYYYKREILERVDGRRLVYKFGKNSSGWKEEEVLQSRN
Particulars: protein: recombinant; tags: N-terminal GST; dsDNA, one strand shown. In short, it runs like this: as §1

The next test concerns the target CRX (Homo sapiens, UniProt O43186 1-299). Particulars: protein: recombinant; tags: N-terminal GST; dsDNA, one strand shown. In short, it runs like this:
as §1

In a further test the target is ETV1 (Homo sapiens, UniProt P50549 1-477). To be noted: protein: recombinant; tags: N-terminal GST; dsDNA, one strand shown. In short, it runs like this: as §1
For a further test, the target named is T6, ERF (Homo sapiens, UniProt P50548 1-548).
T6 sequence: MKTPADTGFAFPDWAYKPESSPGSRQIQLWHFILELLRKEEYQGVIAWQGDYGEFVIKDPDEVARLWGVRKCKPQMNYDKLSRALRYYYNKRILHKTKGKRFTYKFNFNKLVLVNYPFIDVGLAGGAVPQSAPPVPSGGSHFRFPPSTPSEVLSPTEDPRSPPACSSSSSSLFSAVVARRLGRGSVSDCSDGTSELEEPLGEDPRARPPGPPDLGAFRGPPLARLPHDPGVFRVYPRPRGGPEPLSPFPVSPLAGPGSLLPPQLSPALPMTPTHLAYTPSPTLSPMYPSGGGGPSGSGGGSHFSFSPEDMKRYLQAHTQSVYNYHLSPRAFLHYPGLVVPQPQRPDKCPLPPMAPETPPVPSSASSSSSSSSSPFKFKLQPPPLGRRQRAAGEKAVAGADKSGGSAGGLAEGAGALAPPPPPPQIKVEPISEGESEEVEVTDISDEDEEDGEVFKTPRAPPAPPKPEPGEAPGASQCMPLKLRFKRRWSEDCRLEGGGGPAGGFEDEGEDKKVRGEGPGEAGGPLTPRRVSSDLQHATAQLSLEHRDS
To be noted: protein: recombinant; tags: N-terminal GST; dsDNA, one strand shown. In short, it runs like this: as §1

A further test concerns the target T7, ETV3L (Homo sapiens, UniProt Q6ZN32 1-361).
T7 sequence: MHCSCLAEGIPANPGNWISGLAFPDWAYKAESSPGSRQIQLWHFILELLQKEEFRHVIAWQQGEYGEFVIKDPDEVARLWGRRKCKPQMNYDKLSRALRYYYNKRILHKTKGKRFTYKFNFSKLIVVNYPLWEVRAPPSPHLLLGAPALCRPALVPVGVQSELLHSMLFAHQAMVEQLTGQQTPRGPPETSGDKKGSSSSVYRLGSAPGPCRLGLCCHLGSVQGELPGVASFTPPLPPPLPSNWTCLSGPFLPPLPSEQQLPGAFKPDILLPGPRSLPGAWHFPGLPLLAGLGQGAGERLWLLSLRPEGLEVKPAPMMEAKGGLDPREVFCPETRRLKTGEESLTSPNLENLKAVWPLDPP
To be noted: protein: recombinant; tags: N-terminal GST; dsDNA, one strand shown. An outline of the steps:
as §1

In a further test the target is T8, ETS2 (Homo sapiens, UniProt P15036 1-469).
T8 sequence: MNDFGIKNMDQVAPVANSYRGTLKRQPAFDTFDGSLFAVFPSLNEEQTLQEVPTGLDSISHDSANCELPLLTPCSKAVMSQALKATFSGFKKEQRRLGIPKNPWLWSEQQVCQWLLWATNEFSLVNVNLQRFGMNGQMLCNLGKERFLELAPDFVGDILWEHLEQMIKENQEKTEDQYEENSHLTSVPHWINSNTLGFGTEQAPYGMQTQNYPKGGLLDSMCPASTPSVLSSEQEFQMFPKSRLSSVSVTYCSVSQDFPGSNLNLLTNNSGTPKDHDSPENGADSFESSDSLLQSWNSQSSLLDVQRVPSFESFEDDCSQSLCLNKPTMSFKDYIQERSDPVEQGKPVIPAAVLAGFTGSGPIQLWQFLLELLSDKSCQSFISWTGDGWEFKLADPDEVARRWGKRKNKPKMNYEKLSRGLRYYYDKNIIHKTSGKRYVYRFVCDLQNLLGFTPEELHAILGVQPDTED
To be noted: protein: recombinant; tags: N-terminal GST; dsDNA, one strand shown. An outline of the steps: as §1

The next test addresses T9, SPDEF (Homo sapiens, UniProt O95238 1-335).
T9 sequence: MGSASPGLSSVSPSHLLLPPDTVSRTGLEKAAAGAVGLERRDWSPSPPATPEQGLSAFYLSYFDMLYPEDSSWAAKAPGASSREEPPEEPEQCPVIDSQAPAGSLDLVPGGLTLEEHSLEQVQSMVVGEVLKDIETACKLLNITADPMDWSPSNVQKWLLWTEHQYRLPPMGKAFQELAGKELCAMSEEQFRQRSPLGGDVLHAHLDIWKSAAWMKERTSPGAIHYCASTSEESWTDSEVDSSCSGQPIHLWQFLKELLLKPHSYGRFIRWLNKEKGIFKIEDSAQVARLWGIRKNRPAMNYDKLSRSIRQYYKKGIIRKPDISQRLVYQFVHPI
Particulars: protein: recombinant; tags: N-terminal GST; dsDNA, one strand shown. An outline of the steps: as §1

The next test deals with T10, ETV7 (Homo sapiens, UniProt Q9Y603 1-341).
T10 sequence: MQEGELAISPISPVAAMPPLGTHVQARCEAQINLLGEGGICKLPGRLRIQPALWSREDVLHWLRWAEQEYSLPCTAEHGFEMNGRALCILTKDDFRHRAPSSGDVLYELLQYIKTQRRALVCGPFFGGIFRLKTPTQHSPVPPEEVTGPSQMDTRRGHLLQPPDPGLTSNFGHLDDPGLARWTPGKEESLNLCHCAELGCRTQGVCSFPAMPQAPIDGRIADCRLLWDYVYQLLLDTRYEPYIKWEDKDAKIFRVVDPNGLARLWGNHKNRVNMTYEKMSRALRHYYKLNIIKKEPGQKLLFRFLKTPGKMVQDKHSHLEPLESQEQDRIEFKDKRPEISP
To be noted: protein: recombinant; tags: N-terminal GST; dsDNA, one strand shown. An outline of the steps:
as §1

The target in a further test is T11, ELF5 (Homo sapiens, UniProt Q9UKW6-2 1-255).
T11 sequence: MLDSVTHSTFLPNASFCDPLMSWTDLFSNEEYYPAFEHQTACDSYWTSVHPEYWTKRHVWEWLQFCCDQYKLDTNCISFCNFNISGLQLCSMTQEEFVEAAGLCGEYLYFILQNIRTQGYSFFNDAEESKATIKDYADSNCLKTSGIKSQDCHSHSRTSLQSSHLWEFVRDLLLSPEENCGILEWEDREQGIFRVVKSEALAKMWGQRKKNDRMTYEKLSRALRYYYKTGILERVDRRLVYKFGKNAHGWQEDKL
Particulars: protein: recombinant; tags: N-terminal GST; dsDNA, one strand shown. In short, it runs like this: as §1

Another test deals with T12, ETV3 (Homo sapiens, UniProt P41162-2 1-143).
T12 sequence: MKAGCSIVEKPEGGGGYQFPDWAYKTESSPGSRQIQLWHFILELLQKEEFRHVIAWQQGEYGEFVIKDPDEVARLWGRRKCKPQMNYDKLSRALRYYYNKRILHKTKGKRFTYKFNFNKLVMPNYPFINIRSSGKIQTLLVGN
To be noted: protein: recombinant; tags: N-terminal GST; dsDNA, one strand shown. In short, it runs like this: as §1

The next test deals with ETV6 (Homo sapiens, UniProt P41212 1-452). Particulars: protein: recombinant; tags: N-terminal GST; dsDNA, one strand shown. An outline of the steps: as §1
ETV6, sequence (P41212 whole entry): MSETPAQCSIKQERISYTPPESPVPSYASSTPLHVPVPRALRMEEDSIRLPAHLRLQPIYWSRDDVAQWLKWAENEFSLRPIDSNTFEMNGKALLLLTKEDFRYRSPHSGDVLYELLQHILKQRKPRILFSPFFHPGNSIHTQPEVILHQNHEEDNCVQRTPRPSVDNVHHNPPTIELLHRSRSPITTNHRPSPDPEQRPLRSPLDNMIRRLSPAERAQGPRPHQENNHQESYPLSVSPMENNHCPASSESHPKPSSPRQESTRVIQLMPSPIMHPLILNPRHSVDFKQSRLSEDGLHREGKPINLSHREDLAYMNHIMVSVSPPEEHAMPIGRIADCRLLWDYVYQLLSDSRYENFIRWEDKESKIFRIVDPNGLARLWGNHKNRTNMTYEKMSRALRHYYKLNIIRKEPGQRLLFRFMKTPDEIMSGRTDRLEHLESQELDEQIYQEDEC

ETV5, sequence (P41161 whole entry): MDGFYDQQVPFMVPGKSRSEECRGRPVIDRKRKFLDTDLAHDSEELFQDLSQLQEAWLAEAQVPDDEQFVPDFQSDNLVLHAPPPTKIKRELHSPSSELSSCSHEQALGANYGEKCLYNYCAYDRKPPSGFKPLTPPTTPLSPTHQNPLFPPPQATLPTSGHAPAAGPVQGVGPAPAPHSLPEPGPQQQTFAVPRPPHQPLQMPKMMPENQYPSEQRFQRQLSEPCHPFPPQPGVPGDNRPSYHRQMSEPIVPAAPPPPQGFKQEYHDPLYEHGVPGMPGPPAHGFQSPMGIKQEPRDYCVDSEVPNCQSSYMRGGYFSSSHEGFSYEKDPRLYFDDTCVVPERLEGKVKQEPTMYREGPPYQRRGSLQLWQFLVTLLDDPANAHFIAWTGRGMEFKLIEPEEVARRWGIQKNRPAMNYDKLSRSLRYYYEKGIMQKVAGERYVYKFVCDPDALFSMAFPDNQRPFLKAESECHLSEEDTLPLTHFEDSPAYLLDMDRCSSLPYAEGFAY
ETV1, sequence (P50549 whole entry): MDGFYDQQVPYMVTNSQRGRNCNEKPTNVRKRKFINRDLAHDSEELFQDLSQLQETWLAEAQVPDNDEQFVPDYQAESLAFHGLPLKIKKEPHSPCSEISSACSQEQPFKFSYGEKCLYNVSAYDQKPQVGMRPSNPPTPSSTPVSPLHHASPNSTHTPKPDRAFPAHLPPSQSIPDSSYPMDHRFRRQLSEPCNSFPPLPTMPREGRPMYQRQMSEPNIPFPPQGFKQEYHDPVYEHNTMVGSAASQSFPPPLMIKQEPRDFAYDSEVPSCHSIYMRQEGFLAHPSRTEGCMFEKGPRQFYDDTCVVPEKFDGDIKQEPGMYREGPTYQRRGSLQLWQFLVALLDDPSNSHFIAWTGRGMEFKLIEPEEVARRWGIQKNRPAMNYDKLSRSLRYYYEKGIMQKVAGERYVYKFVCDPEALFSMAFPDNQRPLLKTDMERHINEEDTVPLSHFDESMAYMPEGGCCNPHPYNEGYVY
CRX, sequence (O43186 whole entry): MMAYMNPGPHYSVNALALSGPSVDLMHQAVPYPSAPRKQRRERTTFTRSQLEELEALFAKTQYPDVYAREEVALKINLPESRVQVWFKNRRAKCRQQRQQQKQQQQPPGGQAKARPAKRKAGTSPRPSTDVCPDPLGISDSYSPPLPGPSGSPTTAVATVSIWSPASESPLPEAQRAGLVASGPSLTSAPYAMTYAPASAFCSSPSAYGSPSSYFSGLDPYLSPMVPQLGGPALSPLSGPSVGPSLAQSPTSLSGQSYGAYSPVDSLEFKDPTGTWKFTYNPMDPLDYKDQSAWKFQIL
ELF4, sequence (Q99607 whole entry): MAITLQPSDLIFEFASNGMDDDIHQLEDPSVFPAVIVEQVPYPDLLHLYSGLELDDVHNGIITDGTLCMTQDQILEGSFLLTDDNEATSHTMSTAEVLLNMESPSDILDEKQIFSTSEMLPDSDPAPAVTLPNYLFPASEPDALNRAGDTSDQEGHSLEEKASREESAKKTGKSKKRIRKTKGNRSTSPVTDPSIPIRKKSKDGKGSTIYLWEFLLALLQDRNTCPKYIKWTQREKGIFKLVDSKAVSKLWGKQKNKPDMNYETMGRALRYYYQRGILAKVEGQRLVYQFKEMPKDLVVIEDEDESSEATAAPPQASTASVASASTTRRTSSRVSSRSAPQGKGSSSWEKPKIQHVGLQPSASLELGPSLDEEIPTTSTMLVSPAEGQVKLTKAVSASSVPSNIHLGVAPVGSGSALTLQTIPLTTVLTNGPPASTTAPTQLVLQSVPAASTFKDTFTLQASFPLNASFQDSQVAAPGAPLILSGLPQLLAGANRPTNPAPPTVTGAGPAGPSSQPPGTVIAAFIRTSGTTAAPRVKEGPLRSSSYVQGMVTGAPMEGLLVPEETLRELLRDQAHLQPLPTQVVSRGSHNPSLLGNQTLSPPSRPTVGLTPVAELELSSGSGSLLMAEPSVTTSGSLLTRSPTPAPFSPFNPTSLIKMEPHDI
HSF1, sequence (Q00613 whole entry): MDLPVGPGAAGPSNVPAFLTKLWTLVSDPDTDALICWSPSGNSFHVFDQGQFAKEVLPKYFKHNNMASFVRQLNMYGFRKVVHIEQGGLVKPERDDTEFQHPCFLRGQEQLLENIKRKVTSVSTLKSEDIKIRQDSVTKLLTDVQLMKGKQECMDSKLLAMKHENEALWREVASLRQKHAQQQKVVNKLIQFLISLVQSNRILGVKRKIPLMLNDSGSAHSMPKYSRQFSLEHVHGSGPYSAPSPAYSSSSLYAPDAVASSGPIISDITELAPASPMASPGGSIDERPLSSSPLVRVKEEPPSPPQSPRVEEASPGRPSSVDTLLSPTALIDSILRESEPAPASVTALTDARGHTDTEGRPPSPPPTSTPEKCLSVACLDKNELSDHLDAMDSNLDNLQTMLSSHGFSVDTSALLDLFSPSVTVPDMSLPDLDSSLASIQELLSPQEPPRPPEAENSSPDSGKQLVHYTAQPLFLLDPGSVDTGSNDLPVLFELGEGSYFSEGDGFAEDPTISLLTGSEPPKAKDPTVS

For CCCCAT, the binding signal in the test with FEV was 1.2 fold enrichment (6-mer frequency, TF over GST control); in the test with ETV5, 1.34 fold enrichment (6-mer frequency, TF over GST control); with HSF1, 1.1 fold enrichment (6-mer frequency, TF over GST control); in the test with SPIC it was 1.41 fold enrichment (6-mer frequency, TF over GST control); with ELF4 it was 1.34 fold enrichment (6-mer frequency, TF over GST control); with ELK4 it was 1.22 fold enrichment (6-mer frequency, TF over GST control). The binding signal is 1.52 fold enrichment (6-mer frequency, TF over GST control) with ETV2; 1.16 fold enrichment (6-mer frequency, TF over GST control) in the test with ELF3; 1.15 fold enrichment (6-mer frequency, TF over GST control) in the test with CRX; 1.37 fold enrichment (6-mer frequency, TF over GST control) with ETV1; 1.16 fold enrichment (6-mer frequency, TF over GST control) with ERF; 1.29 fold enrichment (6-mer frequency, TF over GST control) with ETV3L. The binding signal with ETS2 was 1.32 fold enrichment (6-mer frequency, TF over GST control); in the test with SPDEF, 1.3 fold enrichment (6-mer frequency, TF over GST control); with ETV7, 1.19 fold enrichment (6-mer frequency, TF over GST control); with ELF5, 1.39 fold enrichment (6-mer frequency, TF over GST control); with ETV3, 1.31 fold enrichment (6-mer frequency, TF over GST control); in the test with ETV6, 1.25 fold enrichment (6-mer frequency, TF over GST control).

The values are drawn from article PMC7862700, “An all-to-all approach to the identification of sequence-specific readers for epigenetic DNA modifications on cytosine”.
